Compounds with a hit are over-represented: about 3.1% of the library has one in this group of screens.
Rin1 Abl inh = blocks binding of human Rin1 to Abl; inhibition, % at 7.35 µM; TR-FRET Rin1/Abl binding, biochemical; P00519+Q13671; 360,000 compounds, 0.4% hits; in the data active means inhibition above about 5%, passing the limit was not always enough
proKLK7 act = activates the human kallikrein-7 zymogen; purified proKLK7, EDANS-DABCYL substrate fluorescence; 100% is mature enzyme control, 0% vehicle; activation, % at 7 µM; 370,000 compounds, 0.9% hits; AID 652039;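 active means activation above the mean of all tested compounds plus 3 SD, computed per campaign excluding outliers beyond control limits, cut at about 13% in these data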
Target sequence (P49862 whole entry, looked up): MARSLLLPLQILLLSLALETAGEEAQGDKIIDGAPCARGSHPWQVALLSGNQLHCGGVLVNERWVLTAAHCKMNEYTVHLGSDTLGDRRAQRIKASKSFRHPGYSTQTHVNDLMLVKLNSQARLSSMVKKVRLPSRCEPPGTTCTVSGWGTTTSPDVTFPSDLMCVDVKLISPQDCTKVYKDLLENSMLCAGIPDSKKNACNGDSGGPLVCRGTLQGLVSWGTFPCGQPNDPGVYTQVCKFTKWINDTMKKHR
LEDGF integ inh = blocks HIV-1 LEDGF/p75-dependent DNA integration. TR-FRET IN-LEDGF/p75 DNA integration, Eu/Cy5. inhibition, % at 3.7 µM. 370,000 compounds, 0.64% hits;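 active means inhibition above the screen-wide mean plus 3 SD, cut at about 13% in these data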;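 further: signal is the Cy5 over europium emission ratio at 671 and 618 nm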
UHRF1 MBD2 ctr = UHRF1 methyl-DNA binding inhibition; UHRF1 binding to methylated oligo, TR-FRET; inhibition, % at 4.4 µM; 370,000 compounds, 0.75% hits; in the data active means inhibition above about 21%;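 further: UHRF1 SRA domain binding a hemimethylated CpG hairpin DNA probe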
MBD2 DNA inh = MBD2-methylated oligo binding inhibition. TR-FRET, MBD2 binding to methylated oligonucleotide. inhibition, % at 4.4 µM. 370,000 compounds, 0.31% hits; in the data active means inhibition above about 13%
Neddylation inh = blocks human cullin neddylation. calls only at 25 µM. TR-FRET cullin neddylation, biochemical. AID 651699. 360,000 compounds, 0.58% hits. P61081+Q13564; in the data active means inhibition above about 36%
proKLK7 act conf = confirmation of human kallikrein-7 zymogen activators; shares compounds with proKLK7 act; purified proKLK7, EDANS-DABCYL substrate fluorescence; scaled: vehicle 0, mature enzyme 100; activation, % at 7 µM; 3,200 compounds, 68% hits;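 active means activation, as change over the incubation, above the mean of all tested compounds plus 3 SD, cut at about 13% in these data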
EDANS interfere = optically interferes with EDANS-DABCYL signal, flagging KLK7 hits; shares compounds with proKLK7 act; EDANS-DABCYL substrate fluorescence interference, no enzyme, 4 h; solvent 0%, active enzyme control 100%; activation, % at 7 µM; 3,200 compounds, 80% hits; AID 686952;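 active means activation above the all-compound mean plus 3 SD, ignoring values outside control-based bounds, cut at about 4.8% in these data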;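 further: value is the 4 h activation minus the activation read at time zero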
EDANS interf = EDANS fluorescence interference in dose response, no enzyme; shares compounds with proKLK7 act; EC50, µM; AID 720493; EDANS-DABCYL peptide fluorescence interference; 250 compounds, 20% hits;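 active means compounds that raise the fluorescence signal in this interference counterscreen, with EC50 at or below 10 µM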;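 further: intact quenched peptide substrate alone read at 355 nm excitation and 520 nm emission; signal is fluorescence gain from T0 to T4 after four hours at room temperature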
Large screens that a line does not name were inactive (follow-up assays come after a bar, where shown).

O=C(COC(=O)C1CCCCC1)Nc1cc([N+](=O)[O-])ccc1F	none
COCCCn1c(C(=O)N2CC(C)OC(C)C2)cc2c(=O)n3ccccc3nc21 (configuration not stated)	proKLK7 act 83 (not shown: Neddylation inh) | proKLK7 act conf 70 | EDANS interfere 71
O=C1N(Cc2cccnc2)C[C@@H]2C[C@@H](c3ccc4nonc4c3)N3CCC[C@@]123	none
N=c1c(C(=O)NCCN2CCOCC2)cc2c(=O)n3ccccc3nc2n1CCCN1CCOCC1	proKLK7 act 14.4 (not shown: Neddylation inh) | proKLK7 act conf inactive | EDANS interfere 5.0
Cn1c(-c2cc3ccc(OC(=O)C(C)(C)C)cc3oc2=O)nc2ccccc21	proKLK7 act 34 | proKLK7 act conf 62 | EDANS interfere 60
Cc1cc(NC(=O)c2ccco2)ncc1NC(=O)CCc1ccccc1	none
CC1CCN(Cc2cc(=O)oc3cc(O)c(Cl)cc23)CC1	proKLK7 act 48 (not shown: Neddylation inh) | proKLK7 act conf 70 | EDANS interfere 71
Cc1cccc2c(C(=O)O)c3cccc(C)c3nc12	proKLK7 act 28 (not shown: Neddylation inh) | proKLK7 act conf 49 | EDANS interfere 42 | EDANS interf inactive
CC(C)(C)OC(=O)CN1c2cccc3cccc(c23)S1(=O)=O	proKLK7 act 13 (not shown: Neddylation inh) | proKLK7 act conf inactive | EDANS interfere 13
CN(C)Cc1c(O)c(Cl)cc2c3c(c(=O)oc12)CCCC3	proKLK7 act 47 | proKLK7 act conf 70 | EDANS interfere 72
O=c1oc2c(CN3CCOCC3)c(O)c(Cl)cc2c2c1CCC2	proKLK7 act 122 (not shown: Neddylation inh) | proKLK7 act conf 81 | EDANS interfere 78
Cc1ccc2nc3ccc(N4CCN(C)CC4)nn3c(=O)c2c1	proKLK7 act 40 (not shown: Neddylation inh) | proKLK7 act conf inactive | EDANS interfere 13
CC(=O)Nc1ccc(-c2cc(C(=O)O)c3ccc(C)cc3n2)cc1	proKLK7 act 17 (not shown: Neddylation inh) | proKLK7 act conf 17 | EDANS interfere 28
CCOC(=O)c1cc2ccc3ccccc3c2oc1=O	proKLK7 act 53 (not shown: Neddylation inh) | proKLK7 act conf 74 | EDANS interfere 76
COC(=O)c1c(C)nc2nonc2c1N	proKLK7 act 14 (not shown: Neddylation inh) | proKLK7 act conf 47 | EDANS interfere 49
CC[C@]12c3[nH]c4cc(-c5ccco5)ccc4c3CCN1C(=O)[C@@H](CC(=O)NCc1ccc(OC)c(OC)c1)C[C@@H]2C(=O)N1CCN(C(=O)c2ccco2)CC1	proKLK7 act 122 (not shown: Neddylation inh) | proKLK7 act conf 63 | EDANS interfere 74
CC(C)CN(C(=O)C(C)N1C(=O)c2ccccc2C1=O)c1c(N)n(Cc2ccccc2)c(=O)[nH]c1=O (configuration not stated)	none
O=C(c1cncc(Br)c1)N1CCN(c2ccc(N3CCOCC3)nn2)CC1	none
S=c1[nH]nc(-c2cc(-c3ccccc3)n[nH]2)n1N=Cc1cccc(Oc2ccccc2)c1	none (no result: Rin1 Abl inh, Neddylation inh)
Cn1c(C(=O)NCCCN2CCN(c3ccccc3F)CC2)cc2c(=O)[nH]c3ccccc3c21	none
CN[C@H]1C[C@H]2c3[nH]c4ccccc4c3CCN2C(=O)[C@H]1[C@H](C)O	proKLK7 act 27.8 (not shown: Neddylation inh) | proKLK7 act conf 13.9 | EDANS interfere 12.5
N#C/C(=C\C=C\c1ccccc1[N+](=O)[O-])C(=O)NCc1ccccc1	none
COc1cccc(NC(=O)CN2CCN(C(=O)c3ccco3)CC2)c1	none
CCOC(=O)c1c(NC(=O)CSc2nnc(-c3cccnc3)n2Cc2ccco2)sc(C)c1C	proKLK7 act 14 | proKLK7 act conf inactive | EDANS interfere inactive
COCCCn1c(=N)c(C(=O)NCc2ccc3c(c2)OCO3)cc2c(=O)n3ccccc3nc21	none
COc1ccc(C(=O)Nc2cc(Cl)ccc2C(=O)O)cc1	none
CCOc1cc(/C=N/NC(=O)c2cc3c(ccc4ccccc43)o2)ccc1O	none (not shown: Neddylation inh)
